For 42 compounds, inhibition results are on record in PubChem BioAssay AID652115 (Broad Institute, 2013).

Values joined by “and” are separate entries in the source; they are usually repeats but may differ in a detail not shown here. Equal values may be shown once. About 3,800 (1.2%) of roughly 330,000 compounds were called active. For the sample, actives were picked, then their nearest neighbours and some compounds at random. A number with no mark means an inactive call. Cut-off read from the data, not from the text of the source: active = inhibition above about 15%; inconclusive = no clear call, values can overlap the other calls; inactive = below that.

Sequence of NAD-dependent protein deacylase sirtuin-5, mitochondrial (Homo sapiens) (Q9NXA8 whole entry, looked up): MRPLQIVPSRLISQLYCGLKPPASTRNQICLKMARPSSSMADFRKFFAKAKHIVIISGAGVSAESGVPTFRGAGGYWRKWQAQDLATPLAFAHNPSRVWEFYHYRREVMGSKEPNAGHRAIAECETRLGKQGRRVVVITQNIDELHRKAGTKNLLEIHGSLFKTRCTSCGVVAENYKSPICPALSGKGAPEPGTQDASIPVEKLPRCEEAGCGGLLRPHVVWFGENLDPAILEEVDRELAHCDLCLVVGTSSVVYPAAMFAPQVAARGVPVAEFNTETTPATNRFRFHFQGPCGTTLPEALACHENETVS

The experiment has as its target NAD-dependent protein deacylase sirtuin-5, mitochondrial (Homo sapiens) (UniProt Q9NXA8). Put plainly: SIRT5 desuccinylase inhibitors, primary screen, biochemical, fluorescence imaging, single point, set 5 (AID 652115). To be noted: Purified SirT5, succinyl-peptide AMC, trypsin-coupled fluorescence; at 15 µM; hits give high values.
Regarding `C[C@@H]1CN([C@H](C)CO)C(=O)c2cccc(NS(=O)(=O)c3ccc(Cl)cc3)c2O[C@H]1CN(C)Cc1ccc(C(F)(F)F)cc1`, the inhibition is 2.17%.
In the case of `CO[C@@H](CN(C)C(=O)c1cnccn1)[C@@H](C)CN([C@@H](C)CO)S(=O)(=O)c1ccc(F)cc1` it was 3.39%.
Regarding `Cc1ccc(C)c(NC(=O)c2ccc3nccnc3c2)c1`, the inhibition was 0.033%.
Take `CCCN1[C@H](C(=O)N[C@H](C)c2ccccc2)[C@@H](CO)[C@@H]2Cn3c(ccc(-c4ccccc4)c3=O)[C@@H]21`: the inhibition was -2.75%.
Turning to `C=CC1=C(C(=O)O)N2C(=O)[C@@H](NC(=O)/C(=N\OCC(=O)O)c3csc(N)n3)[C@H]2SC1`, the inhibition was 31.1% (active).
On to `CNC(=O)C[C@@H]1CC[C@H]2[C@H](COc3ccc(NC(=O)c4cccc(OC)c4)cc3C(=O)N2C)O1`, for which the inhibition is 2.09%.
As to `C[C@@H]1CN([C@H](C)CO)C(=O)c2cccc(NC(=O)c3cnccn3)c2O[C@@H]1CN(C)Cc1ccc(C(=O)Nc2ccccc2N)cc1`, the inhibition was 15.1% (active).
Take `O=C(C[C@H]1CC[C@@H](NC(=O)Cc2cccnc2)[C@H](CO)O1)Nc1ccc(-c2ccccc2)cc1`: the inhibition is 4.12%.
Take `Cc1ccc(S(=O)(=O)N(C)C[C@@H]2Oc3ccc(NC(=O)Cc4cn(C)c5ccccc45)cc3C(=O)N([C@@H](C)CO)C[C@@H]2C)cc1`: the inhibition was 4.27%.
Regarding `COc1ccc2c3c(n(C)c2c1)[C@@H](CO)N(CC1CC1)CC31CCN(C(=O)c2ccc3c(c2)OCO3)CC1`, the inhibition is 3.18%.
In the case of `CC1COc2ccccc2N1C(=O)c1cccnc1Cl` (configuration not stated) it was -1.34%.
In the case of `Nc1nnc(SCC(=O)NCC(=O)Nc2ccc(F)c(F)c2F)s1` it was 0.518%; in that of `C[C@H](O)C#Cc1cnc2c(c1)C(=O)N([C@@H](C)CO)C[C@H](C)[C@@H](CN(C)C(=O)c1ccccc1)O2`, -1.59%.
In the case of `COc1ccc(S(=O)(=O)N2CCCCC2)cc1NC(=O)C1CC(=O)N(c2ccc3c(c2)OCCO3)C1` (configuration not stated) it was -0.216%; in that of `CC1=C(C(=O)N(C)C)CC(CC(=O)NCCN2CCOCC2)C(=O)N1Cc1ccccc1` (configuration not stated), -4.9%.
As for `CCCNC(=O)N1CC(=O)N2[C@H](CO)[C@H](c3ccc(C#Cc4cccc(OC)c4)cc3)[C@H]2C1`, the inhibition was -0.038%.
In the case of `OC[C@@H]1CN(Cc2cccs2)C[C@H](n2cnc3c(Nc4ccccc4)ncnc32)O1` it was 19.4% (active); in that of `COc1ccccc1-c1nnc(NC(=O)c2ccc3ncsc3c2)o1`, 20.5% (active); in that of `C[C@H]1CN([C@@H](C)CO)S(=O)(=O)c2ccc(C#Cc3ccncc3)cc2O[C@@H]1CN(C)C(=O)Nc1ccc2c(c1)OCO2`, 4.3%.
In the case of `C[C@@H]1CN([C@H](C)CO)C(=O)Cc2cc(NC(=O)Cc3cn(C)c4ccccc34)ccc2O[C@@H]1CN(C)S(=O)(=O)c1ccccc1` it was 0.96%; in that of `CC(=O)Nc1ccc(CNc2nc(NCCN(C)C)nc3cc(-c4ccccc4)sc23)cc1`, 2.52%.
In the case of `CC(C)NC(=O)N(C)C[C@H]1Oc2cc(C#Cc3ccccn3)ccc2S(=O)(=O)N([C@H](C)CO)C[C@@H]1C` it was -0.996%; in that of `CC(C)(C)OC(=O)N[C@H](C(=O)OC(C)(C)C)c1ccc(Br)cc1`, 0.762%; in that of `C[C@H]1CN([C@@H](C)CO)C(=O)c2cc(NC(=O)Cc3cn(C)c4ccccc34)ccc2O[C@@H]1CN(C)Cc1ccc(Cl)c(Cl)c1`, 22.6% (active).
Regarding `COc1ccccc1CN(C)C(=O)c1cc2ccccc2o1`, the inhibition is -1.39%.
In the case of `CCOC(=O)N1CCN(C(=O)C[C@@H]2C[C@@]3(C(=O)OC)CC(C)(C)CC=C3N(Cc3ccco3)C2=O)CC1` it was -1.2%; in that of `COc1ccc(C#Cc2cnc3c(c2)C(=O)N([C@H](C)CO)C[C@H](C)[C@H](CN(C)C(=O)CC2CC2)O3)cc1`, 8.29%.
In the case of `COc1ccc2c3c([nH]c2c1)[C@@H](CO)N(S(C)(=O)=O)CC31CN(CC2CC2)C1` it was 1.2%.
In the case of `CN(C)S(=O)(=O)N1CCN(c2ccc([N+](=O)[O-])cc2)CC1` it was 17.4% (active).
Consider `C[C@@H]1CN([C@H](C)CO)C(=O)c2cc(NS(=O)(=O)c3cccs3)ccc2O[C@@H](C)CCCCO[C@H]1CN(C)Cc1ccc(C(F)(F)F)cc1`, for which the inhibition is 13.1%.
In the case of `COc1ccc(Cl)cc1NC(=O)COC(=O)c1ccc(Br)o1` it was 21% (active); in that of `C[C@H]1CN([C@@H](C)CO)S(=O)(=O)c2ccc(-c3cccc(F)c3)cc2O[C@@H]1CN(C)C`, -1.74% and 0.129% and -10.4%; in that of `CN(C)c1ccc2c(c1)[C@H]1C[C@H](CC(=O)NCc3ccc(Cl)cc3)O[C@H](CO)[C@H]1O2`, 15.9% (active).
Take `OC[C@@H]1[C@H](c2ccc(Br)cc2)[C@@H]2CN(Cc3ccccn3)CCCCN12`: the inhibition is 3.43%.
`O=C(NC(c1ccc(-c2ccccc2)cc1)c1cnccn1)C1CCN(CCOc2ccc(Cl)cc2Cl)CC1` (configuration not stated): the inhibition was -0.795%.
In the case of `CN1c2ccc(Br)cc2[C@H]2[C@H](CCN2S(=O)(=O)c2ccc(F)cc2)[C@@H]1CO` it was 0.059%.
With `C[C@@H]1CN([C@@H](C)CO)C(=O)Cc2cc(NC(=O)Nc3cccc4ccccc34)ccc2O[C@H]1CN(C)CC1CCCCC1`, the inhibition was -4.93%.
In the case of `CN(C)C(=O)[C@@H]1[C@@H](CO)[C@@H]2Cn3c(ccc(-c4ccccc4)c3=O)[C@@H]2N1CCC(F)(F)F` it was 0.07%; in that of `C[C@H](CO)N1C[C@H](C)[C@H](CN(C)Cc2ccc(C(=O)Nc3ccccc3N)cc2)Oc2c(NC(=O)Nc3ccccc3)cccc2C1=O`, -0.83%.
In the case of `C[C@H]1CN([C@@H](C)CO)C(=O)c2cc(NC(=O)Cc3cn(C)c4ccccc34)ccc2O[C@H]1CN(C)Cc1ccc(Cl)c(Cl)c1` it was 7.81%; in that of `O=C(N/N=C/c1ccco1)c1csc2c1CCCC2`, 15.8% (active).
In the case of `O=C(C1CC1)N1CC(=O)N2[C@H](CO)[C@@H](c3ccc(-c4ccccc4F)cc3)[C@@H]2C1` it was -3.61%.

In general, inhibition refers to the change of the read-out against control, counted positive when it falls.
